Data reported in the supplement of paper PMC10849652.
Targets with a hit are over-represented here; the source holds about 8,800 in all. About 0.5% of all pairs of compound and target were hits.

Experiments:
Experiment in all cases: log2 fold change, soluble protein after heating vs DMSO (PISA); higher = thermal stabilisation; K562 lysate, 10 uM; active = over 0.2 and 3.5 SD of the protein, either way, in both replicates (recomputed)
[1] = compound: C1=CC=C(C=C1)[C@H](COC2=CC3=C(C=C2)NC(=O)N3)NC(=O)C4=CC=CN(C4=O)CC5=CC(=C(C=C5)F)F
How it was run: (§1)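 Following dounce homogenisation of K562 pellets in PBS pH 7.4 with 1 mM MgCl2, crude extract at 1 mg/mL protein was incubated for 30 min with 10 μM compound. Aliquots were then heated for 3 min over 48°C-58°C and pooled, NP-40 was added to 0.5% at 4°C, and soluble protein was recovered as the supernatant at 21,000xg for 90 min. Channel-sum-equalised TMTpro 16plex LC-MS/MS quantified this protein. Each value, from duplicates, is a log-two fold change in thermal stability relative to solvent controls.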

[2] = compound: CC1=C(SC2=C1C(=N[C@H](C3=NN=C(N32)C)CC(=O)N)C4=CC=C(C=C4)Cl)C
How it was run: as §1

[3] = compound: CC1=C2C(=CC=C1)N=C(N(C2=O)C3=CC=CC=C3C)CN4C=NC5=C(N=CN=C54)N
How it was run: as §1

[4] = compound: Cc1sc2c(c1C)C(c1ccc(Cl)cc1)=N[C@@H](CC(=O)OC(C)(C)C)c1nnc(C)n1-2
How it was run: as §1

[5] = compound: c1ccc([C@@H]2C[C@H]2NC2CCNCC2)cc1
How it was run: as §1

Measured: log2 fold change

LSS (UniProt P48449)
inactive: [1] 0.016 | [2] -0.083 | [3] 0.014 | [4] -0.012 | [5] -0.007

MAP2K7 isoform 4 (UniProt O14733)
inactive: [1] -0.072 | [2] -0.261 | [3] -0.038 | [4] 0.066 | [5] 0.079

MCMBP isoform 2 (UniProt Q9BTE3)
inactive: [1] 0.045 | [2] 0.02 | [3] 0.007 | [4] 0.018

MAPKAPK5 (UniProt Q8IW41)
inactive: [1] 0.034 | [2] 0.027 | [3] 0.014 | [4] 0.013 | [5] 0.01

MLLT11 (UniProt Q13015)
inactive: [1] 0.007 | [2] -0.048 | [3] 0.109 | [4] -0.037 | [5] 0.003

MPP5 (UniProt Q8N3R9)
inactive: [1] -0.044 | [2] 0.045 | [3] -0.006 | [4] 0.029 | [5] -0.11

MAP4K2 (UniProt Q12851)
inactive: [1] -0.088 | [2] 0.053 | [3] 0.022 | [4] -0.13 | [5] -0.087

KIF4B (UniProt Q2VIQ3)
Chain of UniProt Q2VIQ3 (Q2VIQ3 whole entry, looked up): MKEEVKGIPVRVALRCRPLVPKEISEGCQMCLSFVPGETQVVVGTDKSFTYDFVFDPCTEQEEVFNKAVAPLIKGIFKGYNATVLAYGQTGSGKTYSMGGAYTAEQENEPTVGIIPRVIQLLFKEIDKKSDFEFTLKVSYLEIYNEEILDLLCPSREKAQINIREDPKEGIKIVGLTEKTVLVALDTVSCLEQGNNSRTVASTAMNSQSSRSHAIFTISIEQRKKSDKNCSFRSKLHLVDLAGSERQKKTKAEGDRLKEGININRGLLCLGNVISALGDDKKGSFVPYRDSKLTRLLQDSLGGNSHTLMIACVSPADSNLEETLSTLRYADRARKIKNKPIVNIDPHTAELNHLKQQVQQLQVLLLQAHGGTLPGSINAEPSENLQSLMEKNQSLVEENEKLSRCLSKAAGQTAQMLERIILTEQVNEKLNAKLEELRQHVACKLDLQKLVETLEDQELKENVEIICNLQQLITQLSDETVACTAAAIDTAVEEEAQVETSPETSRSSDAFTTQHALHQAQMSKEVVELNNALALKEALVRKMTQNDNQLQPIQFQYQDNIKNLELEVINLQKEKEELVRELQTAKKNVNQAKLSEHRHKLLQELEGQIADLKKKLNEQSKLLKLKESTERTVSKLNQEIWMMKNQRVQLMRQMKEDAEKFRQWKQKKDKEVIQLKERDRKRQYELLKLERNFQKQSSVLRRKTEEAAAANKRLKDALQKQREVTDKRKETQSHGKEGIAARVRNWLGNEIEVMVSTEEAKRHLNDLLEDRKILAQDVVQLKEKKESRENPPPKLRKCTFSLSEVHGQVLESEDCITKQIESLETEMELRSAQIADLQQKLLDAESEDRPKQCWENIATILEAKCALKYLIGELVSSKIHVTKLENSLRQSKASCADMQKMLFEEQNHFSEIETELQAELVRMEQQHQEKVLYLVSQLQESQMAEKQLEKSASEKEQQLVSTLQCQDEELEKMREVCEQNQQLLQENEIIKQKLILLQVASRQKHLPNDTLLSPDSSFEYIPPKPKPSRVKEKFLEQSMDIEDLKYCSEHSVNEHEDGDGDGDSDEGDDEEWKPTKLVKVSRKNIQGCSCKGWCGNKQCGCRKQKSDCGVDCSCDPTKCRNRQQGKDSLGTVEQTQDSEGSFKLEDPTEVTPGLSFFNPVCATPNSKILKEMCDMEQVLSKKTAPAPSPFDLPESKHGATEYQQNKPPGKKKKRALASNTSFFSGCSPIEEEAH
inactive: [1] 0.035 | [2] 0.009 | [3] -0.02 | [4] 0.029 | [5] 0.013

MAP2K4 isoform 2 (UniProt P45985)
inactive: [1] -0.018 | [2] 0.005 | [3] -0.065 | [4] -0.013 | [5] 0.188

MINDY1 isoform 3 (UniProt Q8N5J2)
inactive: [1] 0.017 | [2] 0.061 | [3] -0.003 | [4] 0.028

KRIT1 (UniProt O00522)
inactive: [1] -0.026 | [2] -0.041 | [3] 0.099 | [4] -0.082

MAPK3 (UniProt P27361)
inactive: [1] 0.008 | [2] 0.006 | [3] -0.05 | [4] 0.036 | [5] -0.048

KSR1 (UniProt Q8IVT5)
inactive: [1] -0.081 | [2] -0.024 | [3] 0.035 | [4] 0.035
active: [5] 0.242

MAP4 isoform 5 (UniProt P27816)
inactive: [1] -0.065 | [2] 0.099 | [3] 0.163 | [4] 0.181

LRRC7 (UniProt Q96NW7)
Chain of UniProt Q96NW7 (Q96NW7 whole entry, looked up): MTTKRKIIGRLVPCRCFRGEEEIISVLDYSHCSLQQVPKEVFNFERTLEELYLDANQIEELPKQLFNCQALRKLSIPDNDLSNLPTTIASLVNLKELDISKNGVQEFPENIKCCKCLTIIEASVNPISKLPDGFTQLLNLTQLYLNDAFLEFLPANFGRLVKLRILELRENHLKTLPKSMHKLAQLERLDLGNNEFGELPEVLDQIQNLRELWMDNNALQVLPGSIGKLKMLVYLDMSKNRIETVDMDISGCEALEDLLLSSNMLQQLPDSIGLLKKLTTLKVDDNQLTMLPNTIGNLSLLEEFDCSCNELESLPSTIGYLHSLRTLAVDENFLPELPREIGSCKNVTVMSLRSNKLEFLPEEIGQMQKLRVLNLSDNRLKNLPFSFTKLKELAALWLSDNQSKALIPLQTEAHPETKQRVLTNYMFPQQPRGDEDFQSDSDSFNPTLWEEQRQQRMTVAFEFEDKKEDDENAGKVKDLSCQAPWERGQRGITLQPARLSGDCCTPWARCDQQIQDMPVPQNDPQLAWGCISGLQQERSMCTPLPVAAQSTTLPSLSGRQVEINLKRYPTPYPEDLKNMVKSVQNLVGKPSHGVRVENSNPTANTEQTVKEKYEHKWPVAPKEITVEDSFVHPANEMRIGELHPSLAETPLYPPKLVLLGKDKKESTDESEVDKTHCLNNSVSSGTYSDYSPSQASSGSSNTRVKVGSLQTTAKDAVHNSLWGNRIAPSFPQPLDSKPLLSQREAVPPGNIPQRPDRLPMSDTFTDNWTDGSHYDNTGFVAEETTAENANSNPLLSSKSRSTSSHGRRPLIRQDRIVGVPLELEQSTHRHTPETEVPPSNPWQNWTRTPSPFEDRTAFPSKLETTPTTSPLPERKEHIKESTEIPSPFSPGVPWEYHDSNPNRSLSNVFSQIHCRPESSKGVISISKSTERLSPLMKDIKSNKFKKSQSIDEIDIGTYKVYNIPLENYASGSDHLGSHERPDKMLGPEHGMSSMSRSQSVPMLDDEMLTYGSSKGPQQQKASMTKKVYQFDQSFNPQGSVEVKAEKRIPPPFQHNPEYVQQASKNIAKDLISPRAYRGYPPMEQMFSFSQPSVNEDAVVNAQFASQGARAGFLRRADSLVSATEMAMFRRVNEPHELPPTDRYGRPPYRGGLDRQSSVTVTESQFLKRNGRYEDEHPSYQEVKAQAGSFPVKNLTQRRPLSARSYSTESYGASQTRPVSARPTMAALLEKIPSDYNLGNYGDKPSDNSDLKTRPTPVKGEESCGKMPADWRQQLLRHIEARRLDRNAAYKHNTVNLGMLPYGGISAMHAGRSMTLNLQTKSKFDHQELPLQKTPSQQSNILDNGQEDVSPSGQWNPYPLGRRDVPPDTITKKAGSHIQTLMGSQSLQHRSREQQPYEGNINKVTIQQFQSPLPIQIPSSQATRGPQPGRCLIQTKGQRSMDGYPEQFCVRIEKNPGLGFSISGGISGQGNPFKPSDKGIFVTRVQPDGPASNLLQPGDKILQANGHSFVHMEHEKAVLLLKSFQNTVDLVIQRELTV
inactive: [1] -0.001 | [2] -0.047 | [3] -0.309 | [4] 0 | [5] -0.001

MITD1 (UniProt Q8WV92)
inactive: [1] -0.036 | [2] -0.038 | [3] -0.015 | [4] -0.026 | [5] 0.117

MECR (UniProt Q9BV79)
inactive: [1] -0.001 | [2] 0.013 | [3] 0.047 | [4] -0.048 | [5] 0.005

MIF (UniProt P14174)
inactive: [1] 0.046 | [2] 0.022 | [3] -0.043 | [4] -0.013 | [5] -0.09

KLHL12 isoform 2 (UniProt Q53G59)
Chain of UniProt Q53G59 (Q53G59 whole entry, looked up): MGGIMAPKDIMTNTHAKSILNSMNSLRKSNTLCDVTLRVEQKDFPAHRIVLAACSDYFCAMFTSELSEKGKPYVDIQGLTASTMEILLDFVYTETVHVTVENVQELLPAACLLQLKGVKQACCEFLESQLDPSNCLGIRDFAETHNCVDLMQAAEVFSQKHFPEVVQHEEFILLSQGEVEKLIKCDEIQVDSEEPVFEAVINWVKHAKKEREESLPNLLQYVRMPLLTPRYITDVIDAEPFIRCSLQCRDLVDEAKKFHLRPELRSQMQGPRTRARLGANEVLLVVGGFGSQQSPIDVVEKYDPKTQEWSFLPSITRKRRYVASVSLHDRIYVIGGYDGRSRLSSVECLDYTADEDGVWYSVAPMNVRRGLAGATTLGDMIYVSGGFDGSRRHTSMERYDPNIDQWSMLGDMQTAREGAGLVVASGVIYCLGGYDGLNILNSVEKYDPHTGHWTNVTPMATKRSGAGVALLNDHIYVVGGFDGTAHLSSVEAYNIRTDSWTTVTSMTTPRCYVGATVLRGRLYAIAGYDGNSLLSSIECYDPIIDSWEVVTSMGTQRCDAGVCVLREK
inactive: [1] 0.152 | [2] -0.049 | [3] -0.013 | [4] 0.161

KLHL36 (UniProt Q8N4N3)
Chain of UniProt Q8N4N3 (Q8N4N3 whole entry, looked up): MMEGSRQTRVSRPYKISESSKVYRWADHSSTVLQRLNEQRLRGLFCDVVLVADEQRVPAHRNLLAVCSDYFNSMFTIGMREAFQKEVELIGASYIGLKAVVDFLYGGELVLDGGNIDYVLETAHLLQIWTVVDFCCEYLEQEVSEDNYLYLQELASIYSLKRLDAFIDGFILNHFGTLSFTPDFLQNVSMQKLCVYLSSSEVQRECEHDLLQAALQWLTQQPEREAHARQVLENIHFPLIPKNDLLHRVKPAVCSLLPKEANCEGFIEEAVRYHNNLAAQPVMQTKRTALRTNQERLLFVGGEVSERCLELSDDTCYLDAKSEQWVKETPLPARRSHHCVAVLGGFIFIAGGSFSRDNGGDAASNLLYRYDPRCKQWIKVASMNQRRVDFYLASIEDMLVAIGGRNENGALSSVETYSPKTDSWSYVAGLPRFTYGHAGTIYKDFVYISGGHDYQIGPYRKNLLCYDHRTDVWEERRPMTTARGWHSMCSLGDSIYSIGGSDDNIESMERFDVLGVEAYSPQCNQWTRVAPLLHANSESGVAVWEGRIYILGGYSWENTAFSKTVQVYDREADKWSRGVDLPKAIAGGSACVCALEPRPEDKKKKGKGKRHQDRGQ
inactive: [1] -0.072 | [2] -0.086 | [3] -0.018 | [4] -0.011 | [5] 0.074

KIFC1 (UniProt Q9BW19)
inactive: [1] 0.046 | [2] -0.008 | [3] 0.122 | [4] 0.021 | [5] 0.029

MAPKAPK3 (UniProt Q16644)
inactive: [1] 0.03 | [2] -0.031 | [3] -0.005 | [4] 0.009 | [5] 0.019

LUZP1 (UniProt Q86V48)
Chain of UniProt Q86V48 (Q86V48 whole entry, looked up): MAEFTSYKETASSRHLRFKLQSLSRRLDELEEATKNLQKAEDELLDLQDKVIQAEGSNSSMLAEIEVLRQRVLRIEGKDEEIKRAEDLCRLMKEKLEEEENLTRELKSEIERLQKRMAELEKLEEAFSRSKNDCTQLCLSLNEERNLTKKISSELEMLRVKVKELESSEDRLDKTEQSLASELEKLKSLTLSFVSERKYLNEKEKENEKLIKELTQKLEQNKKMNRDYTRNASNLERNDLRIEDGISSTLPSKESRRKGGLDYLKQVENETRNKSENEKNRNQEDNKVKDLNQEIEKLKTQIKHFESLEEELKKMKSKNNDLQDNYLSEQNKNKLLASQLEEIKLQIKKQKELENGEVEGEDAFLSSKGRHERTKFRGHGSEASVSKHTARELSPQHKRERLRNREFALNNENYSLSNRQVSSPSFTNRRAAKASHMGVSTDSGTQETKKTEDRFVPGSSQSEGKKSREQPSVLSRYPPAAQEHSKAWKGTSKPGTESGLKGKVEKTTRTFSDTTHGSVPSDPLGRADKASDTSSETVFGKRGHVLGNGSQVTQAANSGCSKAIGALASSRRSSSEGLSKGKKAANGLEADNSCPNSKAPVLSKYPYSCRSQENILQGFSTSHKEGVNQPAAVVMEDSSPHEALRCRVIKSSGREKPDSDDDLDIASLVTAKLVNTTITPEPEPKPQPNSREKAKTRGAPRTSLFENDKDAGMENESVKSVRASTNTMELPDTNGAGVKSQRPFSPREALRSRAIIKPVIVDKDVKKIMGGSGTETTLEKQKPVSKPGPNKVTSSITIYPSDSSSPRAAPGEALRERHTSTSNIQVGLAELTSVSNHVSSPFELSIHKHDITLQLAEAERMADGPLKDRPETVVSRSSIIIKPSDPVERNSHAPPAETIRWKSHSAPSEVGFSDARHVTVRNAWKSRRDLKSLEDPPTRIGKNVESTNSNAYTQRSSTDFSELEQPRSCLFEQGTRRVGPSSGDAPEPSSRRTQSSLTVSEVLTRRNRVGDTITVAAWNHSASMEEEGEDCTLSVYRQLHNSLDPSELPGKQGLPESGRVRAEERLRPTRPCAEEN
inactive: [1] 0.039 | [2] -0.113 | [3] 0.032 | [4] 0.007 | [5] -0.056

KPNA2 (UniProt P52292)
inactive: [1] -0.016 | [2] 0.027 | [3] 0.035 | [4] 0.003 | [5] 0.06

LZTR1 (UniProt Q8N653)
inactive: [1] -0.237 | [2] 0.004 | [3] 0.005 | [4] -0.004 | [5] 0.036
